High-throughput results (PubChem BioAssay)
ELG1 repair inh – blocks ELG1-dependent DNA repair in HEK293T cells | HEK293T ELG1-luciferase reporter, luminescence, 16 h; DNA damage induced by 5-fluorouridine | Potency, µM (top dose mostly 46.1 µM), for inactives: top-dose activity change, negative = inhibition, hits mostly inhibitors | 330,000 tested, 2.3% active; further: on the % scale 0 is the no-effect control and ±100 the full control effect; nearly all actives have a fitted effect of over 55% in size
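Step one: seed 2,000 cells per well. Step two: pin-transfer compound or DMSO alongside 5-fluorouridine. Step three: incubate 16 hr, 37 °C, 5% CO2. Step four: add ONE-Glo, wait 30 min, read luminescence.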
KB-V1 MDR tox – KB-V1 MDR subline cytotoxicity. Potency, µM (top dose mostly 46.1 µM), usual class: cytotoxic. AID 1347076. 400,000 tested, 3.4% active. KB-V1 MDR cells viability, CellTiter-Glo, 72 h; further: on the % scale 0 is the no-effect control and ±100 the full control effect; nearly all actives have a fitted effect of over 60% in size
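KB-V1 cells (P-gp-expressing MDR subline of KB-3-1) in phenol-red-free DMEM with 10% FBS were exposed to library compounds over a concentration series for 72 h at 37 degrees C. Viability read by CellTiter-Glo luminescence; concentration-effect curves fitted after normalization.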
SW480 rerep – inducers of DNA re-replication in SW480 colon cancer cells; SW480 DNA re-replication, Hoechst DNA content imaging, 48 h; Potency, µM (highest dose often 46.1 µM), without a hit: at the highest dose re-replication activation, hits mostly activators; 340,000 tested, 1.8% active; AID 624297; further: % of control where 0% means no effect; nearly all actives have a fitted effect of over 55% in size
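Hoechst fluorescence of nuclei (405 nm excitation, 500-530 nm emission) measured by plate-scanning imager after 48 hr compound exposure at 37 C; re-replication scored as increased number of nuclei with elevated intensity.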
MCF10A rereplic – induces DNA re-replication in MCF 10a normal breast cells; 350,000 tested, 2.9% active; AID 624296; Potency, µM (top dose mostly 46.1 µM), for inactives: top-dose activity, positive = re-replication, usual class: activators; MCF 10A DNA re-replication, Hoechst nuclear intensity, 48 h; further: % of control where 0% means no effect; nearly all actives have a fitted effect of over 50% in size
KB-3-1 cytotox – kills parental KB-3-1 adenocarcinoma cells | AID 1347075 | KB-3-1 viability, CellTiter-Glo ATP luminescence, 72 h | Potency, µM (highest dose often 46.1 µM), hits mostly cytotoxic | 400,000 tested, 1.4% active; further: on the % scale 0 is the no-effect control and ±100 the full control effect; nearly all actives have a fitted effect of over 60% in size
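72 h, 37 °C compound treatment of KB-3-1 parental cells; CellTiter-Glo added, 10 min, luminescence read. Data corrected against DMSO-only plates and normalized before curve fitting.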
Numbers without * were called inactive; i = inactive; ? = inconclusive; . = no result shown. Only some compounds are listed: those with a hit (about 8.2% of all), similar ones and a draw of the others. The call rests on the fitted dose curve; in most records, active means well fitted curve in the direction sought with a large enough effect; inconclusive means small, poorly fitted or top-dose-only effect, or another doubt; inactive means no such curve, though single readings can be large; an effect the other way counts as inactive or inconclusive. Potency means the concentration at half of the fitted maximal effect.

SMILES	ELG1 repair inh	KB-V1 MDR tox	SW480 rerep	MCF10A rereplic	KB-3-1 cytotox
c1ccc(N2CCN(c3ncnc4c3oc3ccccc34)CC2)cc1	?	16.4µM*	-3.0%	2.6%	i
CCN(CC)c1ccc(NC(=O)c2ccc(=O)[nH]c2)cc1S(=O)(=O)Nc1ccccc1OC	-7.6%	i	?	?	10.3µM*
Cc1cc(C)cc(NC(=O)C(=O)NCC2CCCN2S(=O)(=O)c2cccs2)c1 (centres undefined)	-28.1%	i	19.5%	?	i
CN(C)c1ccc(/C=C/c2nc3ccccc3c(=O)n2-c2ccc(C(=O)O)cc2)cc1	-2.4%	i	20.6µM*	18.4µM*	i
CC(C)C(=O)Nc1cccc(COc2cccc(CN(Cc3ccccc3)C(=O)OC(C)(C)C)c2)c1	.	?	4.2%	1.84µM*	?
Cc1ccc(N(C)S(=O)(=O)c2ccc(-c3coc(C)n3)cc2)cc1	.	i	.	.	i
S=C1SCN(Cc2ccccc2)CN1Cc1ccccc1	0.0%	i	?	33.5µM*	i
COc1ccc2c(c1)c1c(c(=O)n(Cc3ccccc3)c(=O)n1Cc1ccccc1Cl)n2C	.	i	.	.	i
C=C1c2nc3ccccc3n2C=C(c2ccc(C)cc2)N1c1ccccc1	.	?	?	4.61µM*	16.4µM*
CCn1c(CC(=O)Nc2ccc(OC)cc2)nnc1SCC(=O)N1CCOCC1	18.6%	i	2.4%	1.1%	i
COc1ccc(C(=O)Nc2ccc(S(=O)(=O)N(C)c3ccccc3)cc2)cc1	.	?	0.8%	15.6%	i
CCOc1ccc(-n2c(N)c(C(=O)NCc3ccco3)c3nc4ccccc4nc32)cc1	-19.6%	?	?	12.6µM*	i
COc1ccc(NC(=O)C2Cc3c(-c4cccc(C(N)=O)c4)ccnc3O2)cc1 (centres undefined)	.	i	.	.	?
Cc1ccc(NC(=S)N=Nc2c(O)n(C)c3ccc(S(=O)(=O)N4CCOCC4)cc23)cc1C	10.9%	i	5.1%	?	?
O=c1c(O)c(-c2ccccc2)oc2cc(O)cc(O)c12	13µM*	i	-0.7%	?	i
CCOC(=O)c1[nH]cnc1C(=O)Nc1cccc(N)n1	9.2µM*	i	-121.2%	-1.5%	?
CCOc1ccccc1C(=O)N(Cc1cc(OC)c(OC)c(OC)c1)c1ccccn1	.	?	.	.	i
